Laboratory results taken from PubChem BioAssay AID1159580 (chemical genetic matrix, 2015).
Out of some 5,500 compounds screened, about 2,000 (36%) were called active. Not shown: some 18% with an inconclusive outcome. Cut-off read from the data, not from the text of the source: active = normalized growth mostly below about 0.91 (no sharp cut-off); inconclusive = no clear call, values can overlap the other calls; inactive = mostly above about 0.92. Some of the results follow.

Assay: chemical genetic growth profiling, strain panel (AID 1159580);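 note: tested at 20 µM; growth read once vehicle control cultures reached saturation at 30 °C; 1 = growth at the plate median or of vehicle wells; lower values mean less growth of the strain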
Settings: S. cerevisiae deletion strains, growth OD

Measured: normalized growth

O=c1c(-c2ccc(O)cc2)coc2c(C3O[C@H](CO)[C@@H](O)[C@H](O)[C@H]3O)c(O)ccc12 (stereo not given in full)
inactive: locus YAL021C, strain ccr4, stronger effect = lower value 1.01 | locus YAL026C, strain drs2, stronger effect = lower value 0.991 | locus YAL030W, strain snc1, stronger effect = lower value 0.982 | locus YBL061C, strain skt5, stronger effect = lower value 0.977 | locus YBR009C, strain hhf1, stronger effect = lower value 0.957 | locus YBR023C, strain chs3, stronger effect = lower value 0.991 | locus YBR171W, strain sec66, stronger effect = lower value 0.977 | locus YBR231C, strain swc5, stronger effect = lower value 0.979 | locus YBR279W, strain paf1, stronger effect = lower value 0.985 | locus YCL011C, strain gbp2, stronger effect = lower value 0.968 | locus YCL016C, strain dcc1, stronger effect = lower value 0.991 | locus YCL061C, strain MRC1, stronger effect = lower value 0.994 | locus YCL069W, strain vba3, stronger effect = lower value 0.973 | locus YCR088W, strain abp1, stronger effect = lower value 0.996 | locus YDL005C, strain med2, stronger effect = lower value 0.978 | locus YDL040C, strain nat1, stronger effect = lower value 0.977 | locus YDR001C, strain nth1, stronger effect = lower value 0.978 | locus YDR069C, strain doa4, stronger effect = lower value 1 | locus YDR137W, strain rgp1, stronger effect = lower value 0.995 | locus YDR159W, strain sac3, stronger effect = lower value 0.933 | locus YDR195W, strain ref2 0.951 | locus YDR297W, strain sur2, stronger effect = lower value 0.978 | locus YDR334W, strain swr1, stronger effect = lower value 0.973 | locus YDR335W, strain msn5, stronger effect = lower value 0.987 | locus YDR392W, strain spt3, stronger effect = lower value 0.876 | locus YEL003W, strain gim4, stronger effect = lower value 0.979 | locus YEL037C, strain rad23, stronger effect = lower value 0.973 | locus YEL061C, strain CIN8 (second series), stronger effect = lower value 0.974 | locus YER015W, strain faa2, stronger effect = lower value 0.993 | locus YER016W, strain bim1, stronger effect = lower value 0.989 | locus YER111C, strain swi4, stronger effect = lower value 0.98 | locus YER155C, strain BEM2 (second series), stronger effect = lower value 0.947 | locus YFR010W, strain ubp6, stronger effect = lower value 0.977 | locus YGL167C, strain pmr1, stronger effect = lower value 0.965 | locus YGL173C, strain kem1, stronger effect = lower value 0.977 | locus YGL227W, strain vid30, stronger effect = lower value 0.982 | locus YGL240W, strain doc1, stronger effect = lower value 0.957 | locus YGL253W, strain hxk2, stronger effect = lower value 0.982 | locus YHR013C, strain ard1, stronger effect = lower value 0.921 | locus YHR027C, strain rpn1, stronger effect = lower value 0.987 | locus YHR030C, strain SLT2, stronger effect = lower value 0.957 | locus YHR079C, strain IRE1, stronger effect = lower value 0.976 | locus YHR142W, strain chs7, stronger effect = lower value 1.04 | locus YJL092W, strain hpr5, stronger effect = lower value 0.992 | locus YJL095W, strain BCK1 (second series), stronger effect = lower value 0.987 | locus YJL095W, strain BCK1, stronger effect = lower value 0.973 | locus YJL115W, strain asf1, stronger effect = lower value 0.98 | locus YJL129C, strain trk1, stronger effect = lower value 0.997 | locus YJL154C, strain vps35, stronger effect = lower value 0.972 | locus YJL164C, strain tpk1, stronger effect = lower value 0.999 | locus YJL166W, strain qcr8, stronger effect = lower value 0.98 | locus YJL187C, strain SWE1, stronger effect = lower value 0.977 | locus YJR066W, strain TOR1, stronger effect = lower value 0.898 | locus YKL160W, strain elf1, stronger effect = lower value 1.04 | locus YKR026C, strain gcn3, stronger effect = lower value 0.982 | locus YKR091W, strain srl3, stronger effect = lower value 0.98 | locus YLL001W, strain dnm1, stronger effect = lower value 0.99 | locus YLL026W, stronger effect = lower value 0.993 | locus YLL041C, strain sdh2, stronger effect = lower value 0.992 | locus YLR027C, strain aat2, stronger effect = lower value 0.965 | locus YLR113W, strain HOG1, stronger effect = lower value 1 | locus YLR221C, strain rsa3, stronger effect = lower value 0.985 | locus YLR258W, strain gsy2, stronger effect = lower value 0.982 | locus YLR262C, strain YPT6 (second series), stronger effect = lower value 0.997 | locus YLR320W, strain mms22, stronger effect = lower value 0.988 | locus YLR342W, strain FKS1, stronger effect = lower value 0.974 | locus YLR357W, strain rsc2, stronger effect = lower value 0.957 | locus YLR370C, strain arc18, stronger effect = lower value 0.981 | locus YLR384C, strain iki3, stronger effect = lower value 0.975 | locus YML120C, strain ndi1, stronger effect = lower value 0.995 | locus YMR058W, strain fet3, stronger effect = lower value 0.969 | locus YMR125W, strain sto1, stronger effect = lower value 0.954 | locus YMR129W, stronger effect = lower value 0.962 | locus YMR205C, strain PFK2, stronger effect = lower value 0.941 | locus YMR231W, strain pep5, stronger effect = lower value 0.985 | locus YNL071W, strain lat1, stronger effect = lower value 0.979 | locus YNL183C, strain NPR1, stronger effect = lower value 0.91 | locus YNL209W, strain ssb2, stronger effect = lower value 0.984 | locus YNL248C, strain rpa49, stronger effect = lower value 1.03 | locus YNL322C, strain KRE1 (second series), stronger effect = lower value 0.982 | locus YNR049C, strain mso1, stronger effect = lower value 0.973 | locus YOR001W, strain rrp6, stronger effect = lower value 1.01 | locus YOR070C, strain gyp1, stronger effect = lower value 0.983 | locus YOR080W, strain dia2, stronger effect = lower value 0.98 | locus YOR083W, strain WHI5, stronger effect = lower value 1.06 | locus YOR106W, strain vam3, stronger effect = lower value 1.01 | locus YOR231W, strain MKK1, stronger effect = lower value 0.96 | locus YOR265W, strain rbl2, stronger effect = lower value 0.989 | locus YOR270C, strain vph1, stronger effect = lower value 0.969 | locus YOR290C, strain snf2, stronger effect = lower value 0.921 | locus YPL051W, strain arl3, stronger effect = lower value 1.01 | locus YPL078C, strain atp4, stronger effect = lower value 1.01 | locus YPL106C, strain sse1, stronger effect = lower value 0.93 | locus YPL240C, strain hsp82, stronger effect = lower value 1.01 | locus YPL256C, strain CLN2, stronger effect = lower value 0.979
